Article PMC5540273 (PLoS ONE, 2017)

Columns and labels:
Settings in all cases: concentration: 1 μM,replicates: in singlicate; n = 1
NEK11 = test system: NEK11
NEK1 = test system: NEK1
NEK2 = test system: NEK2
NEK3 = test system: NEK3
NEK4 = test system: NEK4
NEK5 = test system: NEK5
NEK6 = test system: NEK6
NEK7 = test system: NEK7
NEK9 = test system: NEK9
NIK = test system: T1, NIK
T1 construct: gene MAP3K14

NIM1 = test system: T2, NIM1
T2 construct: gene MGC42105

NLK = test system: NLK
OSR1 = test system: T3, OSR1
T3 construct: gene OXSR1

PAK1 = test system: PAK1
PAK2 = test system: PAK2
PAK3 = test system: PAK3
PAK4 = test system: PAK4
PAK6 = test system: PAK6
PAK7 = test system: PAK7
PCTK1 = test system: T4, PCTK1
T4 construct: gene CDK16
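Note: KINOMEscan kinase panel screen.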

| Structure (SMILES) | %Inh (NEK11) | %Inh (NEK1) | %Inh (NEK2) | %Inh (NEK3) | %Inh (NEK4) | %Inh (NEK5) | %Inh (NEK6) | %Inh (NEK7) | %Inh (NEK9) | %Inh (NIK) | %Inh (NIM1) | %Inh (NLK) | %Inh (OSR1) | %Inh (PAK1) | %Inh (PAK2) | %Inh (PAK3) | %Inh (PAK4) | %Inh (PAK6) | %Inh (PAK7) | %Inh (PCTK1) |
| --- | --- | --- | --- | --- | --- | --- | --- | --- | --- | --- | --- | --- | --- | --- | --- | --- | --- | --- | --- | --- |
| C=CC(=O)Nc1cc2c(Nc3ccc(F)c(Cl)c3)ncnc2cc1OCCCN1CCOCC1 [GW781483] | 0% | 0% | 0% | 18% | 0% | 3% | 0% | 11% | 22% | 6% | 36% | 0% | 0% | 0% | 14% | 0% | 15% | 0% | 0% | 1% |
| NC(=O)c1cc(-c2ccccc2)cc2c(C3CCNCC3)c[nH]c12 [GSK301362] | 0% | 0% | 10% | 7% | 4% | 12% | 0% | 3% | 21% | 0% | 15% | 28% | 14% | 30% | 27% | 38% | 0% | 0% | 4% | 9% |
| Cl.Cl.Nc1nc(-c2ccc3c(N)n[nH]c3c2)cc(N2CCCC(NC(=O)c3ccccc3)C2)n1 (stereo not shown) [GSK2286775] | 0% | 7% | 0% | 23% | 7% | 11% | 0% | 0% | 6% | 0% | 2% | 13% | 0% | 6% | 1% | 0% | 0% | 17% | 0% | 5% |
| Cc1ccc2c(-c3ccncc3)c(-c3ccc(F)cc3)nn2c1.Cl [GW461484] | 21% | 0% | 0% | 0% | 11% | 4% | 0% | 0% | 0% | 4% | 13% | 91.3% | 0% | 29% | 30% | 19% | 0% | 7% | 4% | 0% |
| CCN(CC)CCCCNc1ncc2cc(-c3c(Cl)cccc3Cl)c(NC(=O)NC(C)(C)C)nc2n1 | 0% | 43% | 11% | 29% | 0% | 0% | 38% | 0% | 0% | 0% | 6% | 81% | 0% | 18% | 2% | 7% | 0% | 0% | 16% | 0% |
| Cl.Cl.NC[C@H](Cc1ccc(C(F)(F)F)cc1)NC(=O)c1cc(Br)c(-c2ccnc3[nH]ccc23)s1 [GSK1487252] | 0% | 15% | 0% | 23% | 4% | 4% | 0% | 0% | 3% | 0% | 4% | 0% | 0% | 37% | 33% | 83% | 0% | 25% | 33% | 0% |
| Cl.Cl.NC[C@H](CC1CCCCC1)NC(=O)c1cc(Br)c(-c2ccnc3[nH]ccc23)s1 [GSK1581427] | 0% | 37% | 0% | 17% | 23% | 0% | 0% | 0% | 1% | 38% | 22% | 0% | 20% | 38% | 36% | 81% | 12% | 28% | 42% | 3% |
| CCn1c(-c2nonc2N)nc2c(C#CC(C)(C)O)nc(OCCN)cc21.Cl.Cl [GSK902056] | 3% | 0% | 13% | 4% | 20% | 0% | 0% | 0% | 0% | 63% | 10% | 0% | 32% | 11% | 36% | 10% | 68% | 45% | 93.4% | 2% |
